This passage reports growth results from PubChem BioAssay (NCI).

About 83,000 compounds went through this panel and 20% of them were active in at least one assay; those are over-represented in the sample as a whole.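 Results are percent growth after 48 hours of single-concentration exposure. 100 means growth as in untreated cells, lower positive values show inhibition; negative values down to -100 show cell death.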 Calls of active or inactive are those of the source. The calls were made as follows: active = growth percent below 10; inactive = the rest.

For this assay, the system named is HL-60(TB) leukemia. Nature of the assay: NCI-60 one-dose screen, 48 h (100 = growth as untreated, 0 = no growth, -100 = all killed). To be noted: 10 µM unless noted.
`C[n+]1ccc(Nc2ccc(NC(=O)c3ccc(Nc4cc[n+](C)c5ccc(N)cc45)cc3)cc2)cc1`: the growth was 82.3% (inactive).
Take `Cc1cc(C)cc(CCCCCCCCCCCCCCCCCC(=O)O)c1`: the growth was 71% (inactive).
Next, `COc1ccc(-c2nsc3c2NC(=O)CC3c2ccc3c(c2)OCCO3)cc1` (stereo not drawn): 13% (inactive).
In the case of `CC[C@@H](C(=O)[C@@H](C)[C@@H](O)[C@H](C)[C@@H]1O[C@@H]([C@@H](CC)C(=O)NCCc2ccc(F)cc2)CC[C@@H]1C)C1O[C@]2(C=CC(=O)[C@]3(CC[C@@](C)([C@H]4CC[C@](O)(CC)[C@H](C)O4)O3)O2)[C@H](C)C[C@@H]1C` (stereo partly drawn), the growth is 6.93% (active).
Turning to `N#Cc1c(-c2ccc(F)cc2)nc(N=Nc2c(O)[nH]c3ccc(Cl)cc23)nc1N1CCOCC1`, the growth is 73.3% (inactive).
Consider `COc1ccc(/C=C/C(=O)C(=O)/C=C/c2ccc(OC)c(OC)c2)cc1OC`, for which the growth is 35.4% (inactive).
Turning to `CC1=Nc2cnc(Nc3ccc(OCCN4CCCC4)cc3)nc2Nc2ccccc21`, the growth is 76.4% (inactive).
Next, `O=C(O)c1ccc2c(c1)CCC2`: 68.3% (inactive); `CC1=C(C(=O)OC(C)C)C(c2ccc3c(c2)OCO3)NC(=S)N1` (stereo not drawn): 105% (inactive).
Next, `O=C(C(=O)N1CCOCC1)c1ccc(O[C@H]2O[C@H](CO)[C@@H](O)[C@H](O)[C@@H]2O)cc1`: 113% (inactive).
Next, `CCS(=O)(=O)CCCl`: 99.8% (inactive); `OCc1cnccc1NC12CC3CC(CC(C3)C1)C2`: 85.3% (inactive).
For `CS(=O)(=O)c1ccc(C(=O)N/N=C/c2ccccc2O)cc1`, the growth is 6.35% (active).
